Sampled rows, rich in hits. Any-hit rate of the full collection: about 4.3%.
Wnt act – Wnt/beta-catenin pathway activation | 1.2% of 300,000 active | Wnt/beta-catenin reporter cell assay, activator, plate reader | activation, % at 9.35 µM | AID 743398; in the data active = activation above about 30%, passing the limit was not always enough; inconclusive = no clear call, values can overlap the other calls;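 note: 0% = neutral control wells and 100% = positive control wells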
MITF act – increases MITF-driven TRPM1 promoter luciferase signal; SK-MEL-5 TRPM1-promoter luciferase, 24 h; % of positive control, neutral wells = 0; activation, % at 12.5 µM; 0.75% of 300,000 active;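 active = mean activation of at least 80% with every replicate also reaching 80%; inconclusive = mean reaches 80% but some replicate falls short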;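 note: 0% = neutral control wells and 100% = parthenolide positive control wells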
SMARCA2 act – activators of SMARCA2 function | activation, % at 9.1 µM | 1% of 370,000 active | MG213 cells, MMTV-luciferase reporter, dexamethasone, overnight; in the data active = activation above about 7.8%;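 note: 0% = vehicle wells and 100% = reference activator wells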
esBAF inh – blocks esBAF chromatin remodeling in mouse ES cells. Bmi1-luciferase knock-in reporter, 24 h; 100% = twice the neutral-well signal. reporter increase, % at 12.5 µM. 2% of 350,000 active. AID 602393; in the data active = activation above about 40%; inconclusive = no clear call, values can overlap the other calls;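 note: 0% = median of the plate's neutral control wells and 100% = double that signal; a rise in the Bmi1 reporter signal indicates esBAF inhibition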
FGF22 binding – binders of recombinant human FGF22 by thermal shift. 1.5% of 340,000 active. SYPRO orange fluorescence; percent of sucrose octasulfate shift, DMSO zero. Q9HCT0. activity (Tm shift, normalised), % at 9.99 µM;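 active = mean Tm shift, scaled 0 neutral to 100 positive control, at about 1.3% or above, every replicate too, limit read from the data; inconclusive = no clear call, values can overlap the other calls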
AF4-AF9 inh – inhibitors of human MLL-AF4/AF9 interaction; AlphaScreen, biotin-AF4 peptide binding to FLAG-AF9; inhibition, % at 10 µM; 0.47% of 350,000 active; AID 651704;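 active = every replicate reaching a set inhibition limit, whatever the replicate mean, cut at about 25% in these data; inconclusive = mean inhibition reaches that limit but some replicates miss it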;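 note: 0% = plate neutral control median and 100% = total signal loss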
Target sequence (P42568 whole entry, looked up): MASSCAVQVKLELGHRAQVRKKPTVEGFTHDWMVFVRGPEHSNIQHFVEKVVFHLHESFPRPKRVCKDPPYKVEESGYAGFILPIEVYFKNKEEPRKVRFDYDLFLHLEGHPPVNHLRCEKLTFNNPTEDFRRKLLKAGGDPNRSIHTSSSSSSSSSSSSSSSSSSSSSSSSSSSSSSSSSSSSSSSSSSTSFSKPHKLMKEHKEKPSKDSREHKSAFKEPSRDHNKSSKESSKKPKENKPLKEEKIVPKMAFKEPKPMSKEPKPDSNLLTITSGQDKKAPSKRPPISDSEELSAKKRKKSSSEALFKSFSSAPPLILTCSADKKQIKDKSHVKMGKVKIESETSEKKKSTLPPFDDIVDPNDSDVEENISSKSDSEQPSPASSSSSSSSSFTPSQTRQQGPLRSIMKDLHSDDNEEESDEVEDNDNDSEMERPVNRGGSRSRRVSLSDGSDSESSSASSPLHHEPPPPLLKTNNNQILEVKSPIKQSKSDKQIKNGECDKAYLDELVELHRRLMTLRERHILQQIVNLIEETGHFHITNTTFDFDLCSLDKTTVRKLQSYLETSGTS
SMARCA2 conf – confirmation of SMARCA2 (BRM) function activators | 30% of 3,500 active | shares compounds with SMARCA2 act | AID 652260 | MG213 cells, MMTV-luciferase with dexamethasone, luminescence, overnight; MG213 cells expressing E1A, Rb sequestered; DMSO wells 0%, reference activator 100% | activation, % at 9.1 µM;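 active = activation above its plate's cutoff, the mean activation of tested wells plus 3 SD, cut at about 7.9% in these data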
GAL4-VP16 Luc – counter-screen for SMARCA2 activators: GAL4-VP16 luciferase reporter activation. shares compounds with SMARCA2 act. HEK293 GAL4-VP16 pG5luc reporter, luciferase luminescence; scaled: DMSO wells 0%, SAHA wells 100%. activation, % at 9.1 µM. 41% of 3,500 active;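 active = activation above the solvent-only control well mean plus 3 SD, averaged across control plates, cut at about 5.2% in these data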
* marks the source's active call; other numbers are inactive results.

For O=c1c2ccccc2nc2c3ccccc3c(NCc3ccco3)nn12 the results were SMARCA2 act 13*, SMARCA2 conf 10* and GAL4-VP16 Luc 1.
`COc1ccccc1NC(=O)C/C(C)=N/NC(=O)c1ccccn1` gave Wnt act 2, SMARCA2 act 12*, esBAF inh 14, FGF22 binding 0, AF4-AF9 inh -1, SMARCA2 conf -1 and GAL4-VP16 Luc 3.
For CCOC(=O)c1ccc(-n2c(CN3CCC(O)CC3)nc3ccc([N+](=O)[O-])cc3c2=O)cc1 the results were Wnt act 3, MITF act -4, SMARCA2 act 19*, esBAF inh 4, FGF22 binding 0, AF4-AF9 inh 5, SMARCA2 conf 9.5* and GAL4-VP16 Luc 0.
Screening O/N=C\c1ccc(-c2ccccc2)o1 returned Wnt act 0, MITF act 37, SMARCA2 act 9.5*, esBAF inh 55*, FGF22 binding 0, AF4-AF9 inh -1, SMARCA2 conf 6 and GAL4-VP16 Luc 5.
Screening COc1cc(C)nc(NC(=O)NC(=O)c2ccc(C(F)(F)F)cc2)n1 returned Wnt act -1, MITF act 11, SMARCA2 act 8.1*, esBAF inh 1, FGF22 binding 0, AF4-AF9 inh -5, SMARCA2 conf 0 and GAL4-VP16 Luc 0.
Screening Cn1c2ccccc2c(=O)c2cc(C#Cc3ccccn3)ccc21 returned Wnt act 21, MITF act 102*, SMARCA2 act 8.1*, esBAF inh 2, FGF22 binding 0, AF4-AF9 inh 0, SMARCA2 conf 21* and GAL4-VP16 Luc 5.3*.
Screening Cc1nnc(N2C(=O)c3cccc4c([N+](=O)[O-])ccc(c34)C2=O)s1 returned Wnt act -2, MITF act -10, SMARCA2 act 22*, esBAF inh -1, FGF22 binding 0, AF4-AF9 inh 0, SMARCA2 conf -16 and GAL4-VP16 Luc 15*.
For COc1ccc(-c2noc(CSc3nc4ccccc4c(=O)n3-c3ccc(C)cc3)n2)cc1 the results were Wnt act -7, SMARCA2 act 12*, esBAF inh -6, FGF22 binding 0, AF4-AF9 inh 2, SMARCA2 conf -4 and GAL4-VP16 Luc 0.
`O=C(Nc1sc2c(c1C(=O)O)CCC2)c1cccc(Cl)c1` gave Wnt act 4, MITF act 4, SMARCA2 act 2, FGF22 binding 0 and AF4-AF9 inh -1.
Cn1cnc(S(=O)(=O)N2CC[C@@H]3[C@H](CO)Nc4ccc(C#Cc5ccccc5F)cc4[C@@H]32)c1 was read as esBAF inh 3, FGF22 binding -1 and AF4-AF9 inh 3.
Screening CCC(=O)N1CCC1(C)C(=O)Nc1cc(-c2ccccc2)nn1C (stereo not drawn) returned Wnt act 1, SMARCA2 act 10*, esBAF inh 65*, FGF22 binding 0, AF4-AF9 inh -1, SMARCA2 conf 1 and GAL4-VP16 Luc 7.4*.
Screening O=C(NC1CCCCC1)c1ccc(-c2ccccc2[N+](=O)[O-])o1 returned Wnt act 25, MITF act 11, SMARCA2 act 11*, esBAF inh 89*, FGF22 binding 0, AF4-AF9 inh 6, SMARCA2 conf 8.7* and GAL4-VP16 Luc 12*.
Cc1cc(C)c(C(=O)CN2C(=O)NC3(CCC(C)CC3)C2=O)cc1C (stereo not drawn) was read as Wnt act -2, MITF act -3, SMARCA2 act 1, esBAF inh 0, FGF22 binding 1 and AF4-AF9 inh -3.
For Cc1ccc2nc(-c3ccc(NC(=O)CNC4CC4)cc3)sc2c1 the results were Wnt act 6, MITF act 54, SMARCA2 act 11*, FGF22 binding 1, AF4-AF9 inh 1, SMARCA2 conf 8.5* and GAL4-VP16 Luc 10*.
COc1ccc(S(=O)(=O)N(C)C[C@H]2Oc3c(NC(=O)Nc4c(C)noc4C)cccc3C(=O)N([C@H](C)CO)C[C@H]2C)cc1 was read as esBAF inh 2.
For COCCC(=O)N1CCCC(C(=O)c2ccc3c4c(cccc24)CC3)C1 (stereo not drawn) the results were Wnt act -3, MITF act 5, SMARCA2 act -3, FGF22 binding 0 and AF4-AF9 inh 1.
`C[C@@H](NC(=O)C[C@H]1CC[C@@H](NC(=O)Cc2ccccn2)[C@H](CO)O1)c1ccccc1` gave esBAF inh 1, FGF22 binding 0 and AF4-AF9 inh 0.
Fc1ccc(-n2nnc(-c3ccccc3Cl)n2)cc1 was read as Wnt act -1, SMARCA2 act 0, esBAF inh 0, FGF22 binding 0 and AF4-AF9 inh -3.
For Cc1ccc(NC(=O)N2CCN(C(=O)c3ccco3)CC2)cc1Cl the results were Wnt act 2, MITF act 9, SMARCA2 act -2, esBAF inh 6, FGF22 binding 0 and AF4-AF9 inh 2.
For Oc1[nH]c(N=C2N=c3ccccc3=N2)c2ccccc12 the results were Wnt act 29, MITF act -29, SMARCA2 act 14*, esBAF inh 11, FGF22 binding 0, AF4-AF9 inh -1, SMARCA2 conf 7 and GAL4-VP16 Luc 37*.
CCCC(=O)Nc1ccc2c(c1)C(=O)N(C)[C@@H]1CC[C@H](CC(=O)OC)O[C@@H]1CO2 was read as esBAF inh 3 and FGF22 binding 0.
O=C(Oc1c(CN2CCOCC2)cc(Cl)c2cccnc12)c1ccccc1F was read as Wnt act 19, MITF act -68, SMARCA2 act 39*, FGF22 binding 0, AF4-AF9 inh 14, SMARCA2 conf 13* and GAL4-VP16 Luc 1.
For COC(=O)[C@H](CC(C)C)N(Cc1cn(CC2CCCCC2)nn1)S(=O)(=O)c1ccc(F)cc1Br the results were SMARCA2 act 2.
For O=C(C[C@@H]1CC[C@H](NC(=O)Nc2cc(F)ccc2F)[C@H](CO)O1)Nc1ccc(-c2ccccc2)cc1 the results were AF4-AF9 inh -6.
COC(=O)c1cc(NC(=O)c2c(C)noc2C)ccc1N1CCOCC1 was read as Wnt act -1, MITF act -7, SMARCA2 act 9.2*, esBAF inh -8, FGF22 binding 0, AF4-AF9 inh -2, SMARCA2 conf 3 and GAL4-VP16 Luc 0.
For COCC(=O)Nc1ccc2c(c1)OC[C@@H](C)N(C(=O)NC(C)C)C[C@H](C)[C@H](OC)CN(C)C2=O the results were esBAF inh 0.
